According to PubChem BioAssay (Tox21):
Results filed as inconclusive are left out. Active and inactive are the calls of the source. Unless noted, calls come from the whole dose curve; as a rule, active = well fitted curve in the direction sought with a large enough effect in the repeat runs; inconclusive = weak or mixed curves; inactive = no such curve, though single readings can be large; an effect the other way counts as inactive or inconclusive.

What was measured:
[1] = qHTS RealTime-Glo MT Cell Viability Assay in HEK293 cells - 24 hour (AID 1224886); note: nearly all actives have a fitted effect of over 50% in size; note: potency is the fitted concentration of half-maximal effect; for activity change, negative = cytotoxicity: top concentration of the series differs between compounds
Outline: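 Nonlytic real-time viability readout: viable cells convert prosubstrate to NanoLuc substrate, giving luminescence proportional to live cell number. HEK293, 600 cells/well, compound added after 5 h, continuous culture at 37 C.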

[2] = qHTS RealTime-Glo MT Cell Viability Assay in HEK293 cells - 8 hour (AID 1224887); note: nearly all actives have a fitted effect of over 50% in size; note: potency is the fitted concentration of half-maximal effect; for activity change, negative = cytotoxicity: top concentration of the series differs between compounds
Outline: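 Real-time viability in HEK293: signal arises when living cells convert a prosubstrate for NanoLuc in the medium, so luminescence tracks viable cell number. Compound (23 nL, DMSO) added 5 h post-seeding; kinetic reads at 0–40 h, 37 C.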

[3] = A CellTox Green Cytotoxicity Assay to monitor cytotoxicity in HEK293 cells - 16 hour (AID 1224888); note: nearly all actives have a fitted effect of over 35% in size
Outline: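 Cells (HEK293, 600/well) and dye reagent are dispensed together. After 5 h at 37 C, 23 nL compound is pinned in. Plates stay at 37 C for 40 h with fluorescence read at 0h, 8h, 16h, 24h, 32h and 40h.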

[4] = qHTS RealTime-Glo MT Cell Viability Assay in HepG2 cells - 0 hour (AID 1224889); note: nearly all actives have a fitted effect of over 50% in size
Outline: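 Luminescence read-out: viable HepG2 cells reduce a prosubstrate to a NanoLuc substrate, giving a signal proportional to live cell number. Reads taken at 0, 8, 16, 24, 32 and 40 h of compound exposure at 37 C.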

[5] = A CellTox Green Cytotoxicity Assay to monitor cytotoxicity in HepG2 cells - 8 hour (AID 1224890); note: nearly all actives have a fitted effect of over 45% in size; note: potency is the fitted concentration of half-maximal effect
Outline: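 Cells and non-lytic dye reagent are dispensed together (600 HepG2 cells/well) and incubated 5 h before DMSO compound transfer. Kinetic fluorescence is then recorded in the same wells during 40 h at 37 C.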

[6] = qHTS assay to identify small molecule antagonists of the estrogen receptor alpha (ER-alpha) signaling pathway using the BG1 cell line in the presence of 0.1 nM 17-beta-estradiol - cell viability counter screen (AID 1259241); note: nearly all actives have a fitted effect of over 40% in size
Outline: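 VM7Luc4E2 cells (endogenous full-length ER-alpha, 4xERE-luciferase), cultured 5 days in charcoal-stripped serum, exposed to compounds with 0.1 nM 17beta-estradiol (final) for 22 hr at 37C. Viability read in same wells as live-cell protease fluorescence after 30 min.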

[7] = qHTS assay to identify small molecule antagonists of the androgen receptor (AR) signaling pathway using the MDA cell line in the presence of 0.5 nM R1881 - cell viability counter screen (AID 1259242); note: nearly all actives have a fitted effect of over 45% in size
Outline: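 Steps: plate MDA-kb2 cells, rest 5 hr at 37C without CO2; pin in compounds in DMSO; add R1881 to 0.5 nM final; incubate 16 hr; add CellTiter-Fluor, 30 min; read fluorescence.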

[8] = molecular target: Androgen receptor (Homo sapiens) (UniProt P10275); assay: qHTS assay to identify small molecule antagonists of the androgen receptor (AR) signaling pathway using the MDA cell line in the presence of 0.5 nM R1881 (AID 1259243); note: nearly all actives have a fitted effect of over 50% in size
Outline: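 Stably transfected MDA-kb2 cells express luciferase from an MMTV promoter bearing both AR and GR response elements. Compounds plus 0.5 nM R1881 (final) were incubated 16 hr at 37C without CO2, then luminescence measured.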

[9] = qHTS assay to identify small molecule HDAC inhibitors (AID 1259364); note: potency is the fitted concentration of half-maximal effect;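 note: wild-type HCT-116 cells with endogenous class I/II HDAC activity; nearly all actives have a fitted effect of over 45% in size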; for activity change, negative = inhibition: top concentration of the series differs between compounds
Outline: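 Cells (HCT-116, wild type) are seeded at 1,500 per well, incubated overnight, treated with compound in DMSO for 2 hr, then developed with HDAC-Glo I/II reagent for 30 min at room temperature.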

[10] = qHTS assay to identify small molecule HDAC inhibitors - cell viability counter screen (AID 1259365)
Outline: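 Wild-type HCT-116 cells, 1,500/well, cultured overnight, then compound-treated 2 h at 37 C. Viability measured as ATP luminescence with CellTiter-Glo after 30 min at room temperature.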

[11] = qHTS assay to identify small molecule antagonists of the sonic hedgehog signaling (Shh) pathway - cell viability counter screen (AID 1259367); note: nearly all actives have a fitted effect of over 55% in size
Outline: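 Fluorescence read-out (CellTiter-Fluor, 1 hr at 37C) taken after 23 hr compound treatment of 3T3 Gli1-Luc cells stimulated with conditioned medium. Cells were seeded at 2,000 per well and pre-incubated 4 hr.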

[12] = qHTS assay to identify small molecule agonists of the sonic hedgehog signaling (Shh) pathway (AID 1259368; calls by dose curve;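 note: NIH/3T3-derived 3T3Gli1-Luc cells carrying a stable Gli1-driven firefly luciferase reporter; series mostly up to about 92 µM; nearly all actives have a fitted effect of over 15% in size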)
Outline: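 Cells of a mouse NIH/3T3 clone stably expressing luciferase under the Gli1 transcriptional response element are exposed to test chemicals for 24 hr at 37 C. Pathway activation is detected as a rise in luminescence.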

[13] = molecular target: Estrogen receptor beta (Homo sapiens) (UniProt Q92731); assay: qHTS assay to identify small molecule agonists of the estrogen receptor beta (ER-beta) signaling pathway (AID 1259377; active = well fitted activation curve with a large enough effect in the signal ratio in the repeat runs, not every such curve was filed as active; the % refers to the signal ratio)
Outline: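 ER-beta-UAS-bla HEK293T cells in medium with 2% charcoal-stripped FBS were exposed to compounds for 16 h at 37C. Beta-lactamase reporter activity was read as fluorescence after 2 h with LiveBLAzer B/G FRET substrate at room temperature.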

[14] = molecular target: Estrogen receptor beta (Homo sapiens) (UniProt Q92731); assay: qHTS assay to identify small molecule antagonists of the estrogen receptor beta (ER-beta) signaling pathway (AID 1259378; active = well fitted inhibition curve with a large enough effect in the signal ratio in the repeat runs, not every such curve was filed as active; the % refers to the signal ratio)
Outline: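 ER-beta-UAS-bla HEK293T cells in 2% charcoal-stripped FBS medium treated with compound plus 1nM final 17-beta-estradiol for 16 hr at 37C. Beta-lactamase reporter read by FRET substrate fluorescence after 2 hours at room temperature.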

[15] = qHTS assay to identify small molecule agonists of the androgen receptor (AR) signaling pathway in the presence of an antagonist - cell viability counter screen (AID 1259379);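 note: MDA-kb2 human breast cancer cells carrying an MMTV luciferase reporter; series mostly up to about 92 µM; nearly all actives have a fitted effect of over 25% in size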
Outline: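 Cytotoxicity is assessed by CellTiter-Fluor in MDA-kb2 cells carrying an MMTV-driven luciferase reporter. Cells receive 3.0uM nilutamide plus compounds at 15 concentrations and incubate 16 hr at 37C without CO2 before fluorescence reading.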

[16] = qHTS assay to identify small molecule agonists of the estrogen receptor beta (ER-beta) signaling pathway - cell viability counter screen (AID 1259380); note: nearly all actives have a fitted effect of over 30% in size
Outline: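 Cytotoxicity is measured in parallel with the reporter screen: after 16 hr compound exposure at 37C and a 2 hr LiveBLAzer step, CellTiter-Glo is added to the same ER-beta-UAS-bla HEK293T wells and luminescence read after 30 min.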

[17] = qHTS assay to identify small molecule agonists of the sonic hedgehog signaling (Shh) pathway - cell viability counter screen (AID 1259366); note: nearly all actives have a fitted effect of over 50% in size
Outline: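 NIH/3T3-derived Gli1-Luc reporter cells, 2,000 per well, received compound after 4 h and were treated about 23 h at 37C. Viability measured in the same wells by CellTiter-Fluor fluorescence after 1 h.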

[18] = qHTS assay to identify small molecule antagonists of the sonic hedgehog signaling (Shh) pathway (AID 1259369; calls by dose curve; note: nearly all actives have a fitted effect of over 45% in size)
Outline: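 Cells are plated and held 4hr at 37 C, compounds (DMSO) are pinned in, conditioned medium is added to stimulate the pathway, and after 24hr luciferase reagent is added for 30min before luminescence is read.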

[19] = molecular target: Estrogen receptor (Homo sapiens) (UniProt P03372); assay: qHTS assay to identify small molecule antagonists of the estrogen receptor alpha (ER-alpha) signaling pathway using the BG1 cell line in the presence of 0.1 nM 17-beta-estradiol (AID 1259244); note: nearly all actives have a fitted effect of over 50% in size
Outline: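 Antagonist mode: compounds in DMSO are pinned onto VM7Luc4E2 reporter cells, 0.1 nM final 17beta-estradiol is added, and after 22 h at 37C luciferase luminescence is measured with ONE-Glo.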

[20] = qHTS assay to identify small molecule phospholipidosis (PLD) inducers (AID 1259344; active = well fitted curve in the direction sought with a large enough effect; an effect the other way counts as inactive or inconclusive)
Outline: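 Read-out is LipidTOX Red fluorescence (ex 595/em 615) imaged in HepG2 cells after 24 h compound exposure at 37 C, with Hoechst nuclear counterstain (ex 352/em 461) allowing per-cell normalisation.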
% is set by controls: 0 for no effect and ±100 for the full control effect.

Sequence of Estrogen receptor (Homo sapiens) (P03372 whole entry, looked up): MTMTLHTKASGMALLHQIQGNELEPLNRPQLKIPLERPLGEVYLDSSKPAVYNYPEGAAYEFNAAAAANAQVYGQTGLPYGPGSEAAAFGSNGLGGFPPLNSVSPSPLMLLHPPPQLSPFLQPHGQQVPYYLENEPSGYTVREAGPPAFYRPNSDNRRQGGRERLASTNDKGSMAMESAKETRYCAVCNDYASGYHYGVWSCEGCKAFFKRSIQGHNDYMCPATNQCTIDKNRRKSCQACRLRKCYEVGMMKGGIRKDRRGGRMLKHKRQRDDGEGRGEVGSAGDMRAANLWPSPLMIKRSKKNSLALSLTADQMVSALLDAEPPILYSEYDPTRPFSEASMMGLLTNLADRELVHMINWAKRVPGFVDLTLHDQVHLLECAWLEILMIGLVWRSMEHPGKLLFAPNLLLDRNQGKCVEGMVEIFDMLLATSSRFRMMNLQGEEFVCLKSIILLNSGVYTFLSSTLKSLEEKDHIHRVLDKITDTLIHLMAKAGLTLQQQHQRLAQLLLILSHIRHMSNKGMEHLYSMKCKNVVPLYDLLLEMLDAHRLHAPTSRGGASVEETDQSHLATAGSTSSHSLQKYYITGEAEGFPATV
Sequence of Androgen receptor (Homo sapiens) (P10275 whole entry, looked up): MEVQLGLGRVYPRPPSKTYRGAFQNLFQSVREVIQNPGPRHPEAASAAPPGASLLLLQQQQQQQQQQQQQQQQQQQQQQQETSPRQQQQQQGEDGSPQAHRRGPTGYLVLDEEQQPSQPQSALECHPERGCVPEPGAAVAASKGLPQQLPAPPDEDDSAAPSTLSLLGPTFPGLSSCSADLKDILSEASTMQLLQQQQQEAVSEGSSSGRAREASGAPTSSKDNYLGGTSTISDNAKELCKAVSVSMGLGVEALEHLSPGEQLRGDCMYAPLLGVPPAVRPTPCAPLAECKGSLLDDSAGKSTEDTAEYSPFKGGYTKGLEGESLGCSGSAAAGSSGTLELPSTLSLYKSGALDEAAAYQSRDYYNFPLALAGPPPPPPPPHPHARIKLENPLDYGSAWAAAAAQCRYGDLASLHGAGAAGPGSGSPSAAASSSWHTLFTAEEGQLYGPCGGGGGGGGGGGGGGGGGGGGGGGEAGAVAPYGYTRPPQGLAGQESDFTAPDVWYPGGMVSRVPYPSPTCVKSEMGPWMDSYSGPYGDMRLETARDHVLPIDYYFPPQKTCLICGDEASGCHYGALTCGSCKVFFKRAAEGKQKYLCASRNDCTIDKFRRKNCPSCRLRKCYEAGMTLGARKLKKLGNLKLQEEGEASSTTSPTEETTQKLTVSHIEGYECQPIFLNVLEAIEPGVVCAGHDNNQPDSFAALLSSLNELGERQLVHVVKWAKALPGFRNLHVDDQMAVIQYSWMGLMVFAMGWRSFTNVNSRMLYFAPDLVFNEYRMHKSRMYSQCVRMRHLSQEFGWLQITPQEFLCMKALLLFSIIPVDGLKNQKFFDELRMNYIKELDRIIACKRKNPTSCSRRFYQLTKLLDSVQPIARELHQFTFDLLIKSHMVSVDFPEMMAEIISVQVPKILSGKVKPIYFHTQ
Sequence of Estrogen receptor beta (Homo sapiens) (Q92731 whole entry, looked up): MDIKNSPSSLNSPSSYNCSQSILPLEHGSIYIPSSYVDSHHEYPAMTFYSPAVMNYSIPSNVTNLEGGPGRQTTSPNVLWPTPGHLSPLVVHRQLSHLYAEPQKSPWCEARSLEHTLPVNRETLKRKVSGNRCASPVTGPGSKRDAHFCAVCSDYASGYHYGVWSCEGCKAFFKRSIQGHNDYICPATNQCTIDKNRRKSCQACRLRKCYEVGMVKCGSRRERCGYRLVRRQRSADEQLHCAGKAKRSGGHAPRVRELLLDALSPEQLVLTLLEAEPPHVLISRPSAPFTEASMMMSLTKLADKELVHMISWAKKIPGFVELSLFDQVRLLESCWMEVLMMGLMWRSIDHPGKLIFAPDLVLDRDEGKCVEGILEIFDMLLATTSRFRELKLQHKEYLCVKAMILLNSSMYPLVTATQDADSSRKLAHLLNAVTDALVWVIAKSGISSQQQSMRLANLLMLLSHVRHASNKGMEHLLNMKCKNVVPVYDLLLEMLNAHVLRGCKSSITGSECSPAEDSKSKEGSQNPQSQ

CCCCCCCCCCCCCCCCI
inactive: activity change, negative = cytotoxicity [1] -7.78% [at 15.8 µM] | activity change, negative = cytotoxicity [2] -0.789% [at 15.8 µM] | activity change [3] -4.25% [at 15.8 µM, stronger effect = higher value] | activity change, negative = cytotoxicity [4] -19.8% [at 15.8 µM] | cytotoxicity increase [5] -10.7% [at 15.8 µM] | activity change, negative = cytotoxicity [6] 7.96% [at 19 µM] | viability change, negative = cytotoxic [7] 2.57% [at 19 µM] | outcome [8] | activity change, negative = inhibition [9] 1.82% [at 19 µM] | activity change, negative = cytotoxicity [10] -1.08% [at 19 µM] | viability change, negative = cytotoxic [11] -1.6% [at 19 µM] | activity change [12] -0.0263% [at 18.9 µM] | activation [13] 0.348% [at 19 µM] | activity, negative = inhibition [14] 2.97% [at 19 µM] | activity change, negative = cytotoxicity [15] -1.43% [at 19 µM] | activity change, negative = cytotoxicity [16] -6.04% [at 19 µM]

CNC(=O)NC
inactive: Potency [1] | Potency [2] | Potency [3] | Potency [4] | Potency [5] | Potency [6] | Potency [7] | outcome [8] | Potency [9] | outcome [10] | Potency [17] | Potency [11] | outcome [12] | Potency [18] | Potency [13] | Potency [15] | outcome [16]

O=C(O)/C=C/c1ccccc1
inactive: Potency [1] | Potency [2] | Potency [3] | Potency [4] | Potency [5] | Potency [6] | Potency [7] | Potency [19] | outcome [20] | Potency [9] | outcome [10] | Potency [11] | outcome [12] | Potency [18] | Potency [15] | outcome [16]

CCCCOC(=O)C(C)OC(=O)CCC (centres undefined)
inactive: Potency [1] | Potency [2] | Potency [3] | Potency [4] | Potency [5] | Potency [6] | Potency [7] | Potency [19] | Potency [9] | outcome [10] | Potency [17] | Potency [11] | outcome [12] | Potency [18] | Potency [13] | outcome [14] | Potency [15]

Cc1cccc(Nc2ccncc2S(=O)(=O)NC(=O)NC(C)C)c1
inactive: Potency [1] | Potency [2] | Potency [3] | Potency [4] | Potency [5] | Potency [6] | Potency [7] | Potency [19] | outcome [20] | Potency [9] | outcome [10] | Potency [17] | Potency [11] | outcome [12] | Potency [18] | Potency [13] | outcome [14] | Potency [15] | outcome [16]

NCCc1ccn[nH]1
inactive: Potency [1] | Potency [2] | Potency [3] | Potency [4] | Potency [5] | Potency [6] | Potency [7] | outcome [8] | outcome [20] | Potency [9] | outcome [10] | Potency [17] | Potency [11] | outcome [12] | Potency [18] | Potency [13] | outcome [14] | Potency [15] | outcome [16]

CCCCC(CC)CNC(=O)CC(C)OC(=O)CCC(=O)O (centres undefined)
active: Potency [5] 26.8 µM
inactive: Potency [1] | Potency [2] | Potency [3] | Potency [4] | Potency [6] | Potency [7] | outcome [8] | Potency [9] | outcome [10] | Potency [17] | Potency [11] | outcome [12] | Potency [18] | Potency [13] | Potency [15] | outcome [16]

Cc1ccccc1OCC1CO1 (centres undefined)
inactive: Potency [1] | Potency [2] | Potency [3] | Potency [4] | Potency [5] | Potency [6] | Potency [7] | Potency [19] | Potency [9] | outcome [10] | Potency [17] | Potency [11] | outcome [12] | Potency [18] | Potency [13] | outcome [14] | Potency [15] | outcome [16]

CCCCOC(=O)[C@@H](C)Oc1ccc(Oc2ccc(C(F)(F)F)cn2)cc1
inactive: Potency [3] | Potency [4] | Potency [5] | Potency [6] | Potency [7] | Potency [19] | Potency [9] | outcome [10] | Potency [17] | Potency [11] | outcome [12] | Potency [18] | Potency [13] | Potency [15] | outcome [16]
active: Potency [1] 31.1 µM | Potency [2] 24.7 µM

CCCO
inactive: Potency [1] | Potency [2] | Potency [3] | Potency [4] | Potency [5] | Potency [6] | Potency [7] | Potency [19] | Potency [9] | outcome [10] | Potency [17] | Potency [11] | Potency [18] | Potency [13] | outcome [14] | Potency [15] | outcome [16]

CC(CC(=O)O)CC(C)(C)C (centres undefined)
inactive: Potency [1] | Potency [2] | Potency [3] | Potency [4] | Potency [5] | Potency [6] | Potency [7] | Potency [19] | Potency [9] | outcome [10] | Potency [17] | Potency [11] | outcome [12] | Potency [13] | Potency [15] | outcome [16]

O=S(=O)(O)CCO
inactive: Potency [1] | Potency [2] | Potency [3] | Potency [4] | Potency [5] | Potency [6] | Potency [7] | Potency [19] | Potency [9] | outcome [10] | Potency [17] | Potency [11] | outcome [12] | outcome [14] | Potency [15]

CC(=O)Nc1ccc(C)cc1
inactive: Potency [1] | Potency [2] | Potency [3] | Potency [4] | Potency [5] | Potency [6] | Potency [7] | Potency [19] | Potency [9] | outcome [10] | Potency [17] | Potency [11] | Potency [18] | Potency [13] | outcome [14] | Potency [15] | outcome [16]

CCC(C)N (centres undefined)
inactive: Potency [1] | Potency [2] | Potency [3] | Potency [4] | Potency [5] | Potency [6] | Potency [7] | Potency [19] | Potency [9] | outcome [10] | Potency [17] | Potency [11] | outcome [12] | Potency [13] | outcome [14] | Potency [15] | outcome [16]

Cc1cc(O)c2c(c1)C(=O)c1cccc(O)c1C2=O
inactive: Potency [1] | Potency [2] | Potency [3] | Potency [4] | Potency [5] | Potency [6] | Potency [7] | Potency [19] | outcome [10] | Potency [17] | outcome [12] | Potency [18] | Potency [13] | Potency [15] | outcome [16]
active: Potency [9] 13.4 µM
